High-throughput results from PubChem BioAssay.
LGR2 antag: inhibitors of bursicon-induced LGR2 CRE-luciferase signal, primary screen, cell-based, HEK293, CRE-luciferase reporter, bursicon stimulation; AID 720647, 2013; inhibition, % at 9.99 µM; actives 0.35% (n = 380,000); bursicon-stimulated, 4 h;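 active = drop in luminescence signal, shown as inhibition above about 50% in the replicate tests, limit read from the data, passing the limit was not always enough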;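 note: agonist challenge used bursicon conditioned medium at about half maximal strength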
LMP1 NFkB inh: EBV LMP1-driven NF-kappaB luciferase reporter inhibitors, primary screen, cell-based, luminescence, single point; inhibition, % at 12.5 µM; LMP1-induced NF-kappaB luciferase reporter cells; AID 504558, 2011; actives 0.69% (n = 350,000); in the data active = inhibition above about 41%
Shn3 inh set2: reduction of Shn3 3'UTR firefly luciferase signal, primary screen, Schnurri-3 inhibitor project, cell-based, Clone20 osteoblasts, set 2 | actives 0.52% (n = 360,000) | inhibition, % at 12.5 µM | AID 588674, 2011 | Clone20 osteoblast Shn3 3'UTR firefly luciferase, 24 h;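 active = mean inhibition of at least 75% with every replicate also reaching 75%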
EWS-Fli block: EWS/Fli-driven NR0B1 reporter inhibitors, primary screen, A673 cells, NR0B1 luciferase, luminescence, MLPCN library; actives 0.67% (n = 350,000); inhibition, % at 12.6 µM; viability-normalised;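 active = mean inhibition of at least 50% after viability correction, with every replicate also passing that limit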;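 note: firefly luciferase signal divided by Alamar Blue viability fluorescence both relative to DMSO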
PAX8 reporter: inhibitors of PAX8-driven TPO luciferase reporter, primary screen, RMG-I cells, single concentration; SteadyGlo, 24 h; inhibition, % at 12.6 µM; actives 1.2% (n = 360,000); AID 652154, 2013;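 active = mean replicate inhibition at least 60% with every replicate also reaching 60%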;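 note: luciferase light reporting Pax8 driven TPO promoter activity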
MITF TRPM1 inh: inhibitors of MITF-dependent TRPM1 promoter reporter, primary screen, cell-based, SK-MEL-5, single point, luciferase | SK-MEL-5 TRPM1 promoter luciferase, 24 h | inhibition, % at 12.5 µM | actives 0.83% (n = 330,000);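 active = mean inhibition across replicates of 60% or more, whatever share of single replicates reaches that level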
A number is an active result; 0 = inactive; ? = inconclusive; - = no result shown. Only some compounds are listed: those with a hit (about 2.2% of all), similar ones and a draw of the others.

SMILES	LGR2 antag	LMP1 NFkB inh	Shn3 inh set2	EWS-Fli block	PAX8 reporter	MITF TRPM1 inh
Cc1cc(C)nc(N/N=C/c2cc(Br)ccc2O)n1	0	0	89	0	0	0
COC1=C(Br)C(=O)c2ncccc2C1=O	?	0	0	0	0	65
CO[C@@H]1CN(C)C(=O)c2ccc(NC(=O)c3cccc(Oc4ccccc4)c3)cc2OC[C@H](C)NC[C@H]1C	0	-	-	70	0	-
O=C(c1sc2cc([N+](=O)[O-])ccc2c1Cl)N1CCOCC1	0	60.8	0	0	0	0
COc1ccc(C(=O)/C=C2/C(=O)Nc3ccccc32)cc1	0	0	0	0	0	0
CCc1ccc(NC(=O)COC(=O)C2(c3ccc(Cl)cc3)CCCC2)cc1	-	61	0	0	0	0
CN(C)C(=O)c1ccc(-c2ccc([C@@H]3[C@@H](CO)N4C(=O)CN(C(=O)CC5CC5)C[C@@H]34)cc2)cc1	0	-	-	0	0	-
C(=N\Nc1nc2ccccc2[nH]1)/c1cccc2cccnc12	0	71	0	0	0	0
Cc1onc(-c2ccccc2)c1C(=O)N/N=C/c1ccc([N+](=O)[O-])s1	0	0	0	-	-	64.9
O=C(N/N=C/c1ccc(O)cc1)c1[nH]c2ccc(Br)cc2c1-c1ccccc1	0	0	0	0	96	63
O=C(O)c1cc(NN=C2c3ccccc3-c3ccccc32)ccc1Cl	0	0	0	0	0	0
O=C1C(=O)c2cccnc2-c2ncccc21	100	-	95	0	107	-
CCN(CC(=O)Nc1ccc2c(c1)OCCO2)C(=O)c1ccc([N+](=O)[O-])s1	0	0	0	0	0	71
CCCC(=O)NCCCc1nc2ccccc2[nH]1	0	87	0	0	0	0
C[C@H]1CN([C@@H](C)CO)S(=O)(=O)c2ccc(-c3cccc(F)c3)cc2O[C@@H]1CN(C)S(=O)(=O)c1ccccc1	0	-	-	0	-	-
CCCC(=O)N1CCC2(CC1)CN(C(=O)Nc1cccc(F)c1)[C@@H](CO)c1c2c2ccc(OC)cc2n1C	0	-	-	0	-	-
CCCCCn1c(N2CCOCC2)nc2c1c(=O)n(CC(N)=O)c(=O)n2C	0	64	0	-	-	0
CC(=O)Nc1ccc(C2=NNC(=Nc3cccc(S(=O)(=O)N(C)C)c3)SC2)cc1	-	0	0	-	-	0
O=C(COc1ccc(Cl)cc1Cl)Nc1ccccn1	100.1	64.3	0	60.3	-	80.2
Cc1noc(C)c1S(=O)(=O)N(C)C[C@H]1OCCCC[C@@H](C)Oc2ccc(NS(=O)(=O)c3ccccc3)cc2C(=O)N([C@H](C)CO)C[C@@H]1C	0	-	-	0	0	-
CC(C)(C)c1nc(NCCN2CCOCC2)c2nnn(Cc3ccccc3Cl)c2n1	0	0	84	0	-	0
CCCCCCN(C(=O)CCCCCN1C(=O)NC(c2cccc([N+](=O)[O-])c2)C(C(=O)OCc2ccccc2)=C1C)C(C(=O)NCCCC)c1ccc(OCC(=O)OC)c(C(=O)OC)c1 (stereo unspecified)	0	-	-	69	0	-
COC(=O)C[C@H]1CC[C@@H]2[C@@H](COc3ccc(NC(=O)c4cccs4)cc3C(=O)N2C)O1	0	-	-	0	0	-
Cc1cccc(-c2ccc([C@H]3[C@H](CO)N4C(=O)CN(C(=O)Cc5ccccn5)C[C@@H]34)cc2)c1	0	-	-	0	0	-
C[C@H](CO)N1C[C@H](C)[C@@H](CN(C)C(=O)NC2CCCCC2)Oc2cc(C#Cc3cccc(F)c3)ccc2S1(=O)=O	0	-	-	0	0	-
SMILES	LGR2 antag	LMP1 NFkB inh	Shn3 inh set2	EWS-Fli block	PAX8 reporter	MITF TRPM1 inh
Cc1ccc(S(=O)(=O)Nc2ccc3c(c2)CC(=O)N([C@H](C)CO)C[C@@H](C)[C@H](CN(C)C(=O)Nc2ccc(C(F)(F)F)cc2)O3)cc1	0	-	-	0	0	-
COc1ccc(NC(=O)/C(Cl)=C(/Cl)S(=O)Cc2ccc(Cl)cc2)cn1 (stereo unspecified)	101	78	96	74	88	94
Cc1onc(-c2ccccc2Cl)c1C(=O)N1CCN(c2cccc(Cl)c2)CC1	0	0	0	54.5	0	0
COC(=O)C1=C(C)NC(C)=C(C(=O)OCC(C)C)C1c1ccccc1[N+](=O)[O-] (stereo unspecified)	0	91	0	0	0	0
O=C(C[C@H]1C[C@H]2c3cc(NS(=O)(=O)c4ccc(F)cc4)ccc3O[C@H]2[C@H](CO)O1)NCc1ccc(Cl)cc1	0	-	-	0	0	-
C[C@@H]1CN([C@H](C)CO)C(=O)c2cc(C3=CCCC3)cnc2O[C@@H]1CN(C)Cc1cccnc1	0	-	-	0	-	-
COc1ccccc1NC(=O)Nc1ccc2c(c1)C(=O)N(C)C[C@H](OC)[C@H](C)CN(C)[C@H](C)CO2	0	-	-	0	0	-
Cc1onc(-c2ccccc2Cl)c1C(=O)N1CCC(C(N)=O)CC1	0	0	0	0	0	0
COc1ccc(C(=O)NCCN2CCOCC2)cc1[N+](=O)[O-]	0	80	0	0	0	0
C=CC(=O)Nc1cccc(Oc2ccnc3[nH]ccc23)c1	-	0	0	-	-	0
COC(=O)C[C@@H]1CC[C@@H]2[C@@H](COc3ccc(NC(=O)c4cccc(F)c4)cc3C(=O)N2C)O1	0	-	-	0	0	-
COc1ccc(C(=O)Nc2sc3c(c2C#N)CCN(C(C)=O)C3)cc1	0	0	0	0	0	0
COc1ccccc1-c1cc2nc(-c3ccccc3)cc(N3CCN(C(=O)c4ccco4)CC3)n2n1	89	0	0	0	86	-
Cc1ccc(S(=O)(=O)N(C)C[C@H]2OCCCC[C@H](C)Oc3ccc(NC(=O)NC4CCCCC4)cc3C(=O)N([C@H](C)CO)C[C@H]2C)cc1	0	-	-	0	0	-
COc1ccc2c3c([nH]c2c1)[C@@H](CO)N(Cc1ccccc1F)CC31CCN(C(=O)C2CCOCC2)CC1	0	-	-	0	-	-
O=C(NC1CCC1)[C@@H]1[C@@H](CO)[C@@H]2Cn3c(ccc(-c4ccncc4)c3=O)[C@@H]2N1CC1CC1	0	-	-	0	-	-
COc1ccc(OCc2cccc(C(=O)Nc3cc(C)on3)c2)cc1	-	81	0	-	96	?
